# FH mod – Identification of activators of human fumarate hydratase by quantitative high-throughput screening | Fumarate hydratase, mitochondrial (Homo sapiens), P07954 | FH coupled MDH/diaphorase resazurin fluorescence, 15 min | Potency, µM (doses to about 79.9 µM), for the others: at the top dose activity change, negative = inhibition, usual class: inhibitors | actives 0.22% (n = 54,000); further: on the % scale 0 is the no-effect control and ±100 the full control effect; the screen sought activators but most active calls are inhibition curves; nearly all actives have a fitted effect of over 45% in size
# Target sequence (P07954 whole entry, looked up): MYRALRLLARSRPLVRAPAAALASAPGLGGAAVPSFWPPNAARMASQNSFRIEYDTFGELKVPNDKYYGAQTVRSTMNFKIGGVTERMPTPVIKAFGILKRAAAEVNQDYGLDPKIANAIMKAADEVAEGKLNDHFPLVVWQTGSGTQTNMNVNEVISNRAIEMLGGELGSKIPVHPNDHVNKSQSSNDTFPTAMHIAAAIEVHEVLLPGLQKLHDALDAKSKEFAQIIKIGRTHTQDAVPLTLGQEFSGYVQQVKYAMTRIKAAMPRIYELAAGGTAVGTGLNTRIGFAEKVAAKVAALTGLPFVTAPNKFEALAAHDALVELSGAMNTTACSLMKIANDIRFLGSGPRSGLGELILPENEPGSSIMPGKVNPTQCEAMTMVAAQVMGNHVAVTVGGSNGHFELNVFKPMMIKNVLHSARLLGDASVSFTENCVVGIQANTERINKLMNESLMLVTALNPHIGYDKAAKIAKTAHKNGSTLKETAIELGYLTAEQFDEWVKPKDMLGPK
# HTT promoter inh – inhibits huntingtin promoter activity | HEK293 HTT promoter firefly luciferase reporter, 24 h | actives 0.93% (n = 48,000) | Potency, µM (doses to about 57.5 µM), without a hit: at the highest dose activity change, negative = inhibition, most hits filed as inhibitors; further: nearly all actives have a fitted effect of over 50% in size
#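 Firefly luciferase signal from promoter-reporter HEK293 cells was scaled between vehicle (0%) and zero RLU (-100%). Compounds were tested at final concentrations of up to 57.5 uM over 24 h at 37 degrees C. PTC124 at 50 uM final served as control inhibitor.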
# HTT-AS act – activates huntingtin-antisense promoter activity; actives 0.24% (n = 48,000); HEK293 HTT-AS promoter firefly luciferase reporter, 24 h; response scale: percent change from vehicle, -100% = no light; Potency, µM (highest dose often 57.5 µM), for inactives: at the highest dose activity change, positive = activation, hits mostly activators; further: nearly all actives have a fitted effect of over 55% in size
#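 HEK293 Fluc reporter, 2,500 cells/well, 24 h pre-culture; cpds up to 57.5 uM final, 24 h 37 degrees C; Dual-Glo, 10 min RT; normalized vehicle = 0%, zero RLU = -100%.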
# mTORC1 inh – mTORC1 pathway inhibition measured by phospho-rpS6; Tsc2-/- p53-/- MEF, phospho-rpS6 immunofluorescence/PI, 24 h; Potency, µM (doses to about 38.3 µM), for the others: at the top dose activity change, negative = inhibition, usual class: inhibitors; actives 0.78% (n = 44,000);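 further: plate controls were DMSO for no effect and rapamycin for full effect; nearly all actives have a fitted effect of over 50% in size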
#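 Tsc2-/-, p53-/- MEFs (empty-vector stable line) in DMEM + 10% FBS were treated with compounds 24 h at 37 degree Celsius, fixed, and immunostained for phospho-rpS6 (Alexa-488) with propidium iodide counterstain. Laser-scanning cytometry gave % positive cells, normalized against 7.5 nM rapamycin and DMSO.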
# PMP22 txn prim – modulators of PMP22 gene transcription in S16 Schwann cells. actives 2% (n = 43,000). Potency, µM (doses to about 57.5 µM), without a hit: top-dose activity change, negative = inhibition, usual class: inhibitors. AID 1508649. S16 Pmp22-F2sN Schwann cells, FLuc/NLuc coincidence luminescence, 24 h; active means clear falling dose curves in both reporters; inconclusive means both reporters move, but less clearly or upward; inactive means either reporter flat; the % is the NLuc reporter signal; further: on the % scale 0 is the no-effect control and ±100 the full control effect
#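 Reporter cells (S16 Pmp22-F2sN, 500–1,000 per well) exposed to compounds for 24 h, 37C, 5% CO2; lysis with FLuc read after 10 min, then Stop&Glo and NLuc read after 10 min.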
# S16 viability – cytotoxicity in S16 Pmp22-F2sN Schwann cells. actives 0.48% (n = 43,000). AID 1508642. S16 Pmp22-F2sN Schwann cells (luciferase reporters placed in the Pmp22 gene) viability, CellTiter-Glo, 24 h. Potency, µM (top dose mostly 57.5 µM), inactives show top-dose activity change, negative = cytotoxicity, most hits filed as cytotoxic; further: on the % scale 0 is the no-effect control and ±100 the full control effect; nearly all actives have a fitted effect of over 65% in size
#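 Seed 500-1,000 S16 Pmp22-F2sN cells per well in phenol-red-free DMEM with 10% heat-inactivated FBS; pin-add 23 nL compound; incubate 24 h at 37C; add CellTiter-Glo, wait 15 min protected from light; read luminescence.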
# Numbers without * were called inactive; ? = inconclusive; / = no result shown; [ ] = remark or other dose. A selection: hits, their analogues and other compounds. The true share with any hit is near 3.3%. Unless noted, the call rests on the fitted dose curve; in most records, active means well fitted curve in the direction sought with a large enough effect; inconclusive means small, poorly fitted or top-dose-only effect, or another doubt; inactive means no such curve, though single readings can be large; an effect the other way counts as inactive or inconclusive. Potency means the concentration at half of the fitted maximal effect.
SMILES,FH mod,HTT promoter inh,HTT-AS act,mTORC1 inh,PMP22 txn prim,S16 viability
COc1ccc(NC(=O)C(NC(=O)/C=C\c2ccc3c(c2)OCO3)c2ccccc2)cc1 (centres undefined),-5%,-11%,-13%,10µM*,-24%,-28%
CC1(C(=O)O)CCCC2(C)C3CCC4CC3(CCC12)CC4(O)CO (centres undefined),1%[53.3 µM],/,/,/,/,/
CCS(=O)(=O)c1cccc(C(=O)N2CCN(c3nc4c(C)ccc(Cl)c4s3)CC2)c1,-26%,11µM*,-48%,-21%,?,?
CC(C)Oc1ccc(CNC(=O)C2CCN(c3nc4ccccc4nc3C(F)(F)F)CC2)cc1,-2%,?,1%,-2%,?,7.9µM*
CCc1ccc2nc(N3CCC(C(=O)O)CC3)sc2c1,-11%,10µM*,-75%,-1%,24%,-3%
CCc1c(C)sc2c1CCN(Cc1ccccc1)C2c1ccccc1 (centres undefined),-4%,?,-36%,4%,5.7µM*,?
O=C1CC(c2ccccc2)Cc2[nH]c(=O)c(-c3nc(-c4cccc(Cl)c4)cs3)cc21 (centres undefined),-7%,-23%,-23%,12µM*,-21%,?
COc1ccc(-c2nc(CSCC(=O)N3CCN(c4ccccc4)CC3)c(C)o2)cc1,-12%,?,-57%,-8%,?,?
COc1ccc(C(=O)Nc2ccc(S(=O)(=O)N(Cc3ccccc3)c3ccccc3)cc2)cc1,3%,5µM*,-38%,-6%,-20%,-4%
C=C1CCCC2(C)CCC(C(C)(C)OC3OC(C)C(O)C(O)C3OC(=O)/C(C)=C\C)CC12 (centres undefined),-12%[53.3 µM],/,/,/,/,/
O=C(NCc1cccc(Cl)c1)C1CCN(c2nn3cc(-c4ccc(F)cc4)nc3s2)CC1,0%,-5%,0%,-3%,?,7%
Cc1cc(N2CCN(C)CC2)nc2ccc(NC(=O)Nc3ccccc3)cc12,2%,62%,?,?,?,?
CCOc1cc(CNc2ccc(O)cc2)cc(Cl)c1OCc1ccccc1,?,-28%,-21%,?,?,8.9µM*
CCCCN(C)CCNC(=O)C1CCN(c2nc3ccc(CC)cc3s2)CC1,0%,-12%,?,12µM*,?,?
Cc1cccc(NC(=O)c2ccc(F)c(S(=O)(=O)N3CCN(c4ccc(F)cc4)CC3)c2)c1,?,?,-31%,13%,2%,-22%
Cc1oc(-c2ccccc2F)nc1CS(=O)(=O)CC(=O)N1CCN(c2ccc(Cl)cc2)CC1,-13%,28µM*,-55%,-3%,?,?
CCS(=O)(=O)c1ccc(C(=O)N2CCN(c3nc4c(OC)ccc(C)c4s3)CC2)cc1,-10%,?,-37%,-7%,34%,-24%
O=C(C1OC1/C=C/c1ccc2c(c1)OCO2)N1CCCCC1 (centres undefined),1%,/,/,/,/,/
CCc1ccc(CN(Cc2cn[nH]c2-c2ccc(OC)cc2)C(=O)Nc2ccc(Br)cc2)cc1,-27%,14µM*,-58%,1%,?,?
COc1ccc(NCc2cc3cc4c(cc3n(CC(=O)Nc3cccc(F)c3)c2=O)OCO4)cc1,-30%,-24%,?,1%,?,5%
Cc1cc(-c2nc(-c3ccc(OC(F)(F)F)cc3)no2)nn1Cc1ccnc(N2CCN(C3CC3)CC2)c1,-5%,/,/,/,/,/
O=C(Nc1cccc(Cl)c1)C1CCCN(c2nn3cc(-c4ccc(F)cc4)nc3s2)C1 (centres undefined),-14%,4µM*,-64%,2%,-38%,-26%
O=C(CSc1nnc2[nH]c(=O)cc(-c3ccccc3)n12)Nc1ccccc1C(F)(F)F,8%,46%,11µM*,0%,5%,1%
CCOc1ccc2oc(=O)cc(CN3CCN(C(=O)c4cccc(F)c4)CC3)c2c1,-5%,-17%,-29%,2%,?,?
O=C(NCCc1nc2ccccc2n1Cc1ccc(Cl)cc1Cl)c1ccco1,?,?,-41%,21µM*,?,5%
SMILES,FH mod,HTT promoter inh,HTT-AS act,mTORC1 inh,PMP22 txn prim,S16 viability
COc1ccc(OC)c(CCNC(=O)c2c(C)oc3ncn(CC(C)C)c(=O)c23)c1,-14%,-18%,-8%,4%,?,13%
CN(Cc1ccccc1)C(=O)CSc1c2c(nc3ccc(Cl)cc13)CCCC2,?,?,-48%,13µM*,?,?
C=CCC/C=C/C#CCCCCCCCC[C@H]1C(=O)O[C@H](C)[C@@H]1O,-17%[53.3 µM],/,/,/,/,/
COc1ccc(C(=O)NCCc2csc(-c3ccc(Cl)cc3)n2)cc1,?,?,-19%,3%,?,14%
O=C(Nc1ccc(Oc2ccccc2)cc1)c1ccc(F)c(S(=O)(=O)N2CCN(c3ccccc3F)CC2)c1,-7%,2µM*,-44%,12%,-1%,-15%
CC(C)C[C@@H]1NC(=O)[C@@H](Cc2ccccc2)NC(=O)C(CCCCCC(=O)C2CO2)NC(=O)[C@@H]2CCCCN2C1=O (some centres undefined),5%[53.3 µM],/,/,/,/,/
COc1ccc(NC(=O)C(NC(=O)/C=C\c2ccc3c(c2)OCO3)c2ccc(OC)cc2)cc1 (centres undefined),-21%,-23%,-5%,6%,?,-10%
Cc1ccc(/C=C/C(=O)Nc2ccccc2C(N)=O)o1,-9%,60%,4µM*,-1%,-6%,?
O=C1C(SCCO)=C(SCCO)C(=O)c2ccccc21,7.9µM*,/,/,/,/,/
CCCCOc1ccc(C(=O)NCCc2csc(-c3ccc(OC)cc3)n2)cc1,?,22µM*,-40%,-21%,-76%,-13%
C=C[C@@H]1[C@H](O[C@@H]2O[C@H](CO)[C@@H](O)[C@H](O)[C@H]2O)OC=C(C(=O)O)[C@H]1CCOC(=O)/C=C/c1ccc(O)c(O)c1,-8%[53.3 µM],/,/,/,/,/

# Source: PubChem
